# Measured values as given in PubChem BioAssay (NCATS).
# “And” between values parts separate entries of the source, which are not always exact repeats. Equal values may be shown once. Inconclusive results are not listed. Entries that show only a call come without a potency. More than one record can exist for a structure, and the calls need not agree. The source made the active and inactive calls. Unless noted, calls follow the shape of the dose curve; as a rule, active = well fitted curve in the direction sought with a large enough effect; inconclusive = small, poorly fitted or top-dose-only effect, or another doubt; inactive = no such curve, though single readings can be large; an effect the other way counts as inactive or inconclusive.
# Legend:
# [1] = molecular target: Cytochrome P450 2D6 (Homo sapiens) (UniProt P10635); experiment: Cytochrome P450 family 2 subfamily D member 6 (CYP2D6) small molecule antagonists: luciferase biochemical (cell-free) qHTS assay (AID 1645840; active = well fitted curve in the direction sought with a large enough effect in the repeat runs; an effect the other way counts as inactive or inconclusive; also: nearly all actives have a fitted effect of over 55% in size; also: potency is read from the fitted curve at half-maximal effect)
# Chain of Cytochrome P450 2D6 (Homo sapiens) (P10635 whole entry, looked up): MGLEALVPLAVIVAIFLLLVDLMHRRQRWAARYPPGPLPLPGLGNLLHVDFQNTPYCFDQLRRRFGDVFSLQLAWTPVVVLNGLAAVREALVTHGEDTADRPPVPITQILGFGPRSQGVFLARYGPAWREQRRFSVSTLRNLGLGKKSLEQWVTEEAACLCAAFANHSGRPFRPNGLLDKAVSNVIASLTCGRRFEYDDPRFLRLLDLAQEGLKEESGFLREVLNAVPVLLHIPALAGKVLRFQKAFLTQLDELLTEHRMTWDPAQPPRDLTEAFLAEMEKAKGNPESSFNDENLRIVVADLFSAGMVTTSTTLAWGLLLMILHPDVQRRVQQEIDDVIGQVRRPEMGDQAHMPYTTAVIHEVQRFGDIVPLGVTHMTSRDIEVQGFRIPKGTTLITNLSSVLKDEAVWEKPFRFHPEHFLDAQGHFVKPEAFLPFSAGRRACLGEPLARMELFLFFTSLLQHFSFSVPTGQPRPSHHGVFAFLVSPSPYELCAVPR
# Outline: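 P450-Glo luminescent screen: recombinant CYP2D6 enzyme–proluciferin substrate mix preincubated with compound 10 min at room temperature, then NADPH regeneration added for 1 h at room temperature. Detection reagent added for 20 min; luciferin light read as relative luminescence units.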
# [2] = molecular target: Cytochrome P450 2C9 (Homo sapiens) (UniProt P11712); experiment: Cytochrome P450 family 2 subfamily C member 9 (CYP2C9) small molecule antagonists: luciferase biochemical (cell-free) qHTS assay (AID 1645842; active = well fitted curve in the direction sought with a large enough effect in the repeat runs; an effect the other way counts as inactive or inconclusive; also: nearly all actives have a fitted effect of over 55% in size; also: potency is read from the fitted curve at half-maximal effect)
# Chain of Cytochrome P450 2C9 (Homo sapiens) (P11712 whole entry, looked up): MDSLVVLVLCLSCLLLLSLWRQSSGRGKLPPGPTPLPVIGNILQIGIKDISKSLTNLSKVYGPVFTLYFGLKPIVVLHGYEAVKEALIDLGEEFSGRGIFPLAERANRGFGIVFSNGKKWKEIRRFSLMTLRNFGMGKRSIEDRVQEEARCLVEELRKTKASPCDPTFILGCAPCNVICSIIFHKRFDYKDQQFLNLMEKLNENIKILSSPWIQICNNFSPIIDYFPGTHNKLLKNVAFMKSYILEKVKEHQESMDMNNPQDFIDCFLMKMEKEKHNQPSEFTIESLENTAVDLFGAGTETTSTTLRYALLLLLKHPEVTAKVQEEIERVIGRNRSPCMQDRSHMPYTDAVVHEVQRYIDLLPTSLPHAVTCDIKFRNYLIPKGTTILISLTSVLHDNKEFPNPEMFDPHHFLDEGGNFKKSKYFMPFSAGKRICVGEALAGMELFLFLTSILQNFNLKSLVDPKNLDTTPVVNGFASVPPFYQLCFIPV
# Outline: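 Luminescence, after 20 min with luciferin detection reagent, reflected CYP2C9 turnover during a 1 h NADPH-driven reaction at 37C. Enzyme-substrate mix contained 0.4% bovine serum albumin and was preincubated with compound 10 min at room temperature.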
# [3] = Primary qHTS for inhibitors of nuclear receptor binding SET domain protein 2 (NSD2) in an isogenic RCH-ACV NSD2 p.E1099K mutant (9B) (AID 1645876); also: nearly all actives have a fitted effect of over 70% in size; also: potency is read from the fitted curve at half-maximal effect
# [4] = Primary qHTS for inhibitors of nuclear receptor binding SET domain protein 2 (NSD2) in an RCH-ACV wild type WT cells (2C) (AID 1645877); also: nearly all actives have a fitted effect of over 70% in size; also: potency is read from the fitted curve at half-maximal effect
# [5] = molecular target: Glutathione peroxidase 1 (Homo sapiens) (UniProt P07203); experiment: Primary qHTS Assay for Inhibitors of Recombinant Selenoprotein Glutathione Peroxidase 1 (GPX1) (AID 1845191); also: nearly all actives have a fitted effect of over 65% in size
# Chain of Glutathione peroxidase 1 (Homo sapiens) (P07203 whole entry, looked up): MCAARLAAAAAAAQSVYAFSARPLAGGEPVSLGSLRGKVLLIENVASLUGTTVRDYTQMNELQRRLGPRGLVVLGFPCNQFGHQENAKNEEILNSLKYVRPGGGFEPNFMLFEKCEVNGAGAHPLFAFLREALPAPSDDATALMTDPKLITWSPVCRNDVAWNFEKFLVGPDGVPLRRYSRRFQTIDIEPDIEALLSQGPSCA
# Outline: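 Recombinant GPX1 (10 nM final) was preincubated with compound for 30 min at room temperature, then reacted with 1 mM GSH, 0.5 mM CHP, 0.5 mM NADPH and 100 nM glutathione reductase; NADPH fluorescence (340/450 nm) was read at 0 and 15 min.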
Structure (SMILES),Potency [1],Potency [2],Potency [3],Potency [4],Potency [5]
CN(C)C1CCN(C(=O)c2ccc(NC(=O)Nc3ccc(-c4nc(N5CCOCC5)nc(N5CCOCC5)n4)cc3)cc2)CC1,inactive,inactive,41.7 nM (active),33.2 nM (active),inactive
Cc1cc(C)c(CNC(=O)c2cc(-c3ccc(CN4CCOCC4)cc3)cc3c2cnn3C2CCCC2)c(=O)[nH]1,inactive,2390 nM (active),inactive and 18.6 µM (active),inactive and 18.6 µM (active),inactive
COc1ccc(F)cc1-c1cc(NC(=O)[C@@H]2CCCNC2)ncc1Cl,inactive,1340 nM (active),64.9 nM (active),64.9 nM (active),inactive
COc1ccc2[nH]c3c(-c4cccc5ccccc45)nccc3c2c1,15.1 nM (active),1510 nM (active),916 nM (active),578 nM (active),inactive
Cc1cccc2c1NC(=O)C2(c1ccc(O)cc1)c1ccc(O)cc1,26800 nM (active),9520 nM (active),3250 nM (active),8170 nM (active),inactive
CCC(COC)n1nnc2c(Nc3ccc(OC)cc3C)nc(C)cc21 (stereo not given),10700 nM (active),7560 nM (active),inactive,inactive,inactive
O=C(c1cccc(Cl)c1F)N1CCN(Cc2cccc(Nc3nccs3)n2)CC1,1690 nM (active),3380 nM (active),817 nM (active),728 nM (active),inactive
COc1ccc([C@H]2CNC(=O)C2)cc1OC1CCCC1,inactive,inactive,inactive,inactive,inactive
Cc1ccc(NC(=O)Nc2cc(C(F)(F)F)ccc2F)cc1Nc1ccc2c(c1)NC(=O)/C2=C\c1ccc[nH]1,inactive,inactive,11.5 µM (active) and 16.6 µM (active),20500 nM (active),inactive
COc1cc(C(=O)NC2CCN(C)CC2)c(F)cc1Nc1ncc2c(n1)N(C1CCCC1)CC(F)(F)C(=O)N2C,inactive,5350 nM (active),59 nM (active),83.3 nM (active),inactive
O=C(O)c1cccc(S(=O)(=O)N2CCc3ccccc3C2)c1,inactive,inactive,inactive,inactive,inactive
CN[C@H](C(=O)N[C@H](C(=O)N(C)[C@H](/C=C(\C)C(=O)O)C(C)C)C(C)(C)C)C(C)(C)c1ccccc1,inactive,inactive,inactive,inactive,inactive
O=C(O)[C@@H]1C[C@H]2C[C@@H](CCc3nn[nH]n3)CC[C@H]2CN1,inactive,inactive,inactive,inactive,inactive
CCCCCCOc1cc2c(cc1N(C)c1ncc(C(=O)O)cn1)C(C)(C)CCC2(C)C,10700 nM (active),inactive,inactive,inactive,inactive
COc1ncc2cc(C(=O)Nc3cc(C(=O)NCc4cccc(Cl)c4)ccc3Cl)c(=O)[nH]c2n1,inactive,19000 nM (active),6510 nM (active),5800 nM (active),inactive
COCCOc1ccc(N2CCN(CCn3ncc4c3nc(N)n3nc(-c5ccco5)nc43)CC2)cc1,inactive,inactive,inactive,inactive,inactive
Cc1cccc(C)c1-n1c(=O)c2cnc(Nc3ccc(N4CCN(C)CC4)cc3)nc2n2c3ccccc3nc12,inactive,8490 nM (active),205 nM (active),258 nM (active),inactive
CC(C)(C)NCCCNC(=O)c1cccc(Br)c1,849 nM (active),inactive,inactive,inactive,inactive
NC1CCC(Nc2cc(-c3cccc(NCc4cccc(F)c4)n3)c(Cl)cn2)CC1 (stereo not given),15100 nM (active),2130 nM (active),81.7 nM (active),72.8 nM (active),inactive
O=C1N=C(N2CCOCC2)CN1c1ccc(Cl)cc1,inactive,inactive,inactive,inactive,inactive
Cn1cc(-c2ccc3nnc(Sc4ccc5nn(C)cc5c4)n3n2)cn1,inactive,4770 nM (active),inactive,inactive,inactive
COc1ncc(Nc2ncc([C@H](C)N3CCN(S(C)(=O)=O)CC3)cc2-c2nc(C)nc(N)n2)cc1F,inactive,12000 nM (active),5.8 nM (active) and 5.9 nM (active),57.8 nM (active) and 8.3 nM (active),inactive
Cc1[nH]c2ccccc2c1C1=C(NCCc2ccc(F)cc2)C(=O)N(C)C1=O,4250 nM (active),379 nM (active),6490 nM (active),8170 nM (active),inactive
Cc1ccc(C)c(OCCn2cc(C(=O)O)c3ccccc32)c1,inactive,13500 nM (active),inactive,inactive,inactive
CC(C)(C#N)c1ccc(N2C(=O)OCc3cnc4ccc(-c5cnc6ccccc6c5)cc4c32)cc1,inactive,2680 nM (active),728 nM (active),817 nM (active),inactive
CCOC(=O)c1cc(C#N)c(N2CCC(C(=O)NS(=O)(=O)Cc3ccccc3)CC2)nc1C,inactive,2680 nM (active),inactive,inactive,inactive
NCc1ccc(Nc2ncc(F)c(Nc3ccccc3)n2)cc1,15100 nM (active),6740 nM (active),3250 nM (active),4090 nM (active),inactive
